This is a sample that favours compounds with a hit; in the whole collection about 10% have one here.
NS1 function inh – qHTS Assay for Inhibitors of Influenza NS1 Protein Function | Potency, µM (top dose mostly 46.1 µM), without a hit: top-dose activity, positive = more growth | 270,000 tested, 0.4% active; further: actives are rising curves; nearly all actives have a fitted effect of over 50% in size
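In this qHTS, NS1 from influenza A is expressed in budding yeast, where it slows growth. Cells are switched from glucose to 2% galactose medium (pH 6.0, -URA), treated with compound, and growth recovery is read at OD600.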
SARS PLP yeast – qHTS of Yeast-based Assay for SARS-CoV PLP; AID 485353, 2010; 330,000 tested, 0.19% active; S. cerevisiae expressing SARS-CoV PLpro, growth rescue; Potency, µM (highest dose often 32.9 µM), for inactives: at the top dose activity, positive = growth rescue, most hits filed as activators; further: 0% is about no effect; nearly all actives have a fitted effect of over 55% in size
Pf growth 48h – Primary qHTS for delayed death inhibitors of the malarial parasite plastid, 48 hour incubation | P. falciparum luciferase growth in erythrocytes, 48 h | Potency, µM (top dose mostly 28.7 µM), for the others: at the top dose activity change, negative = inhibition, most hits filed as inhibitors | 310,000 tested, 5.9% active; active means well fitted inhibition curve with a large enough effect; inconclusive means small, poorly fitted or top-dose-only effect, or another doubt; inactive means no such curve, though single readings can be large or run the other way; further: on the % scale 0 is the no-effect control and ±100 the full control effect
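Parasite viability was followed by luminescence of a genomically integrated firefly luciferase. Cultures held 0.1% parasitemia at 2% hematocrit (final), incubated under 5% CO2 at 37 C.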
Pf growth 96h – Primary qHTS for delayed death inhibitors of the malarial parasite plastid, 96 hour incubation | P. falciparum luciferase reporter growth, 96 h | Potency, µM (highest dose often 28.7 µM), without a hit: at the highest dose activity change, negative = inhibition, actives largely listed as inhibitors | 320,000 tested, 6.9% active | AID 504834, 2011; active means well fitted inhibition curve with a large enough effect; inconclusive means small, poorly fitted or top-dose-only effect, or another doubt; inactive means no such curve, though single readings can be large or run the other way; further: on the % scale 0 is the no-effect control and ±100 the full control effect
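Plates of compound plus infected erythrocytes (2% hematocrit, 0.05% parasitemia final) incubate 96 hours, 37 C, 5% CO2. Detection reagent added; reduced luminescence from the parasites' luciferase reporter flags inhibition.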
* hit, by the source's call; u = inconclusive; x = no result given. Unless noted, the call rests on the fitted dose curve. Potency means the concentration at half of the fitted maximal effect.

SMILES | NS1 function inh | SARS PLP yeast | Pf growth 48h | Pf growth 96h
Fc1ccccc1-c1csc(=Nc2cccnc2)n1CCCn1ccnc1 | -2% | -25% | 7.4µM* | 15µM*
Cc1cc(C(c2nnnn2Cc2ccccc2)N2CCOCC2)c(C)n1-c1ccc2c(c1)OCO2 (stereo unspecified) | -6% | 0% | 9.3µM* | 22%
CCCCc1c(C)nc(N)[nH]c1=O | -8% | -3% | 14% | u
COc1ccccc1N1CCN(C(=O)C2CCN(C(=O)c3ccc(C(C)(C)C)cc3)CC2)CC1 | -35% | -1% | 4.7µM* | 0%
Cc1ccc(NC(=O)C(C)Sc2nc(-c3ccccc3)cc(=O)[nH]2)cc1 (stereo unspecified) | 0% | -1% | 18% | 29%
Cc1ccccc1Nc1nc(-c2cccnc2)nc2ccccc12 | -8% | -5% | u | u
Cc1ccc(NC(=O)NN2CCN(C)CC2)cc1C | -5% | 1% | 2% | -25%
CN(CC(=O)Nc1ccc(S(=O)(=O)N2CCOCC2)cc1)Cc1ccc(F)cc1 | x | 1% | u | 13µM*
CC1CN(S(=O)(=O)c2ccc(NC(=O)c3cc(-c4ccccc4O)n[nH]3)cc2)CC(C)O1 (stereo unspecified) | x | 3% | 1.7µM* | 0.93µM*
O=C(Oc1ccc(Br)cc1C(=S)N1CCOCC1)c1ccc([N+](=O)[O-])cc1[N+](=O)[O-] | -15% | -2% | 42% | u
CCOC(=O)c1c(CNc2ccncc2)n(C)c2cc(Br)c(O)cc12 | x | -1% | 0.33µM* | 0%
COc1ccc(CC2=C(O)c3ccccc3C(=O)C2=O)cc1 | -125% | -8% | -10% | 153%
Nc1cc(=O)[nH]c2nnc(SCC(=O)Nc3cccc4ccccc34)n12 | -12% | 1% | -5% | 7.4µM*
C#CCOCCOCCOCCNc1nc(N2CCN(C(=O)CCCCCCCCCCNC(=O)[C@H]([C@@H](C)CC)n3cc(CCCCCN)nn3)CC2)nc(N2CCN(C(=O)CCCCCCCCCCNC(=O)[C@@H]([C@H](C)CC)n3cc(CCCCCN)nn3)CC2)n1 | x | 2% | 3.3µM* | u
CCn1c(N2CCN(C(=O)C34CC5CC(CC(C5)C3)C4)CC2)nc2ccccc21 | -29% | -2% | 13µM* | x
O=C(NCCC1=CCCCC1)c1cnsn1 | -2% | 0% | 90% | 4.7µM*
O=C(NCCSc1ccccc1)c1ccc(CN2CCOCC2)cc1 | -13% | -1% | 131% | 3%
Cc1cc(C)cc(NC(=O)c2cccc3c2C(=O)N(C2CCCCC2)C3)c1 | 12% | x | u | 12µM*
CC(C)C[C@H](NC(=O)[C@@H]1Cc2c([nH]c3ccccc23)C2c3ccccc3C(=O)N21)C(=O)NCC1CCCO1 (stereo partly specified) | -9% | 5% | u | 9.3µM*
CC1CCN(c2nc3c(c(=O)[nH]c(=O)n3C)n2Cc2ccccc2Cl)CC1 | -43% | -12% | -22% | 9.3µM*
O=C(C1=C[C@@H](c2coc3ccccc3c2=O)C[C@@H](OCCCCO)O1)N1CCN(Cc2ccc3c(c2)OCO3)CC1 | -12% | -1% | u | 3.3µM*
C#CCOCCOCCOCCNc1nc(N2CCN(C(=O)[C@H]([C@@H](C)CC)n3cc(CCCCN)nn3)CC2)nc(N2CCN(C(=O)[C@H](C)n3cc(CCC(=O)O)nn3)CC2)n1 | 11% | 8% | 11% | u
COC(=O)c1ccc2nc(C)cc(Nc3ccc(N(C)C)cc3)c2c1 | 26% | 6% | 1.7µM* | u
COc1ccc(NS(=O)(=O)c2cc(NC(=O)c3sccc3C)ccc2N2CCOCC2)cc1 | 2% | 1% | 10µM* | u
Cn1c(SCC(=O)N2c3ccccc3CCc3ccccc32)nnc1-c1cc2ccccc2cc1O | u | 7% | 1.9µM* | -92%
SMILES | NS1 function inh | SARS PLP yeast | Pf growth 48h | Pf growth 96h
C=CCOc1c(Br)cc(CNc2ccc(NC(=O)C(C)C)c(OC)c2)cc1OC | 20% | -4% | u | 8.3µM*
CCc1cccc(C)c1NC(=O)CN1C(=O)NC(C)(CCC(C)C)C1=O (stereo unspecified) | x | 0% | x | x
O=C(Nc1ccc(F)cc1F)N1CCC(c2nc3ccccc3o2)CC1 | x | 0% | 12% | 110%
Clc1ccc(CNc2ccccc2NCc2ccc(Cl)nc2)cn1 | -2% | -2% | u | 38%
Cc1ccc(N(CCC#N)C(=O)COC(=O)c2cc(C)oc2C)cc1 | x | -4% | u | u
Cc1cc(C)c2cc(C(=O)Nc3ccc(C)c(F)c3)[nH]c2c1 | -4% | -3% | 12µM* | u
O=c1[nH]c(N2CCN(Cc3ccccc3)CC2)nc2c1CCC2 | -2% | -1% | 14% | 0%
Cc1ccc(N2C(=O)c3ccccc3C2C(=O)c2ccc(O)cc2O)cc1 (stereo unspecified) | -2% | -3% | 3% | -20%
Nc1nc(N)nc(CCCc2nc(N)nc(N)n2)n1 | 6% | x | x | x
CN(C)S(=O)(=O)c1cccc(-c2nn(-c3ccccc3)cc2/C=C(\C#N)c2nc3ccccc3[nH]2)c1 | 26% | -8% | 2.1µM* | 1.5µM*
CC1CN(S(=O)(=O)c2cccc(C(=O)NCCc3ccc(S(N)(=O)=O)cc3)c2)CC(C)O1 (stereo unspecified) | x | -1% | x | x
CC(=O)Nc1ccc(S(=O)(=O)Nc2nccs2)cc1 | u | 2% | -1% | u
COC(=O)c1cc(CNC(=O)c2ccccc2OCc2c(C)noc2C)ccc1OC | 4% | -10% | -6% | -10%
Cc1cc(C(=O)NNC(=O)c2ccc(Cl)cc2Cl)c(C)o1 | x | -1% | 16% | 22%
COc1ccc(C(=O)Nc2ccccc2C(=O)N/N=C/c2ccccn2)cc1OC | -7% | -5% | 4.1µM* | 12µM*
Cc1ccc(Cl)cc1N1CCN(C(c2cccnc2)c2nnnn2C2CCCCC2)CC1 (stereo unspecified) | -52% | -1% | u | 68%
O=C(O)Cn1c(C(=O)Nc2nc(-c3ccccc3Cl)cs2)cc2ccccc21 | x | x | -14% | u
COc1cc2ccccc2c2cc([N+](=O)[O-])oc12 | -26% | x | x | x
CC1CCC2(CC1)NC(=O)N(CC(=O)Nc1ccc(C(N)=O)cc1)C2=O (stereo unspecified) | x | 3% | x | x
c1ccc(CN2CCC(N3CCC(N4CCCCCC4)CC3)CC2)cc1 | 27% | 9% | 13µM* | 8.3µM*
O=C(CSc1ncccn1)N/N=C/c1cccc(OC2CSC2)c1 | x | 2% | 5% | 12µM*
c1ccc2c(OCCCN3CCCCCC3)cccc2c1 | -4% | -8% | u | -16%
COc1ccc(NC(=O)C2CCCN2C(=O)NC2CCCCC2)c(OC)c1 (stereo unspecified) | 5% | -6% | 3% | 28%
O=C(NCc1cccnc1)c1cccc(OC2CCN(Cc3ccc(CO)o3)CC2)c1 | -4% | -3% | 3% | 14%
CCOCCCNC(=O)c1c(N)n(-c2ccc3c(c2)OCO3)c2nc3ccccc3nc12 | 5% | -1% | u | u
COc1ccc(N(C(=O)c2snc(C(N)=O)c2N)C(C(=O)NC2CCCC2)c2ccc(F)cc2)c(OC)c1 (stereo unspecified) | 9% | 0% | u | 219%

Bioassay records (PubChem BioAssay)
